# Measurements taken from PubChem BioAssay AID588675 (Johns Hopkins Ion Channel Center, 2011).
# In all, about 310,000 compounds went through this assay and about 1,900 (0.61%) were called active. This is one part of a sample in which actives are shown more often than they occur.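 The calls were made as follows: active = plate-corrected calcium response at least 3 library SD above typical, normal starting fluorescence, not activating the receptor alone; inactive = the rest.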
# Target: Mas-related G-protein coupled receptor member X1 (Homo sapiens) (UniProt Q96LB2)
# Sequence (Q96LB2 whole entry, looked up): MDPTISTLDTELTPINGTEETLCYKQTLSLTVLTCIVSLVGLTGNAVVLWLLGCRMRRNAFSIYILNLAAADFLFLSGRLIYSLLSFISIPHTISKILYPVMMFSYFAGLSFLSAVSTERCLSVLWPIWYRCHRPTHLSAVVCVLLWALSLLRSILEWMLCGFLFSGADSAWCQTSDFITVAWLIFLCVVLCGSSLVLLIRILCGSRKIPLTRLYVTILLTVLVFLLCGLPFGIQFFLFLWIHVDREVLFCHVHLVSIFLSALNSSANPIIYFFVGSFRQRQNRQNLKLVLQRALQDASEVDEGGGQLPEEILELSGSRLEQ
# Experiment: positive allosteric modulators of MrgX1, primary screen, HEK293 cells, Fluo-4 calcium flux (AID 588675);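 also: compound read alongside a low EC10 to EC30 dose of BAM8-22 agonist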;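 as to B-score: peak minus trough fluorescence over baseline measured at the second addition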
# Conditions: MrgX1-HEK293, Fluo-4 calcium flux, FDSS, at 10 µM; stronger effect = higher value
row,SMILES,B-score
1,Cc1ccc2c(c1)c1ncn(Cc3ccc(F)cc3)c(=O)c1n2C,inactive
2,COC(=O)c1c(NC(=O)CN(c2ccc(C)c(C)c2)S(C)(=O)=O)sc2c1CCCC2,11.7 (active)
3,Fc1ccccc1/C=C1\CCCC2=C1Nc1ncnn1C2c1ccccc1F (stereo unspecified),7.46 (active)
4,O=C(Oc1ccc(Br)cc1C(=S)N1CCOCC1)c1cccc([N+](=O)[O-])c1,inactive
5,O=C(c1ccc(OC2CCN(C(=O)c3cccnc3)CC2)cc1)N1CCCCCC1,6.62 (active)
6,C/C(=N\NC(=S)Nc1ccc(C)cc1)c1cc2ccccc2o1,inactive
7,Cc1cccc[n+]1CC(=O)c1ccccc1,inactive
8,S=C(NCC1CCCO1)N1CCN(c2ccc(Cl)c(Cl)c2)CC1 (stereo unspecified),inactive
9,CCOC(=O)C1(Cc2ccccc2C)CCCN(S(C)(=O)=O)C1 (stereo unspecified),inactive
10,CS(=O)(=O)Nc1ccc(C(=O)N2CCCC2)cc1,inactive
11,COc1ccc(C2(C)NC(=O)N(CC(=O)c3ccc4c(c3)OCO4)C2=O)cc1 (stereo unspecified),inactive
12,Cc1cc(C)c(S(=O)(=O)N2CCOCC2)cc1C,inactive
13,Cc1nc2ccccc2cc1OCc1ccc(F)cc1,11.8 (active)
14,Cc1nnc(SCC(=O)NC(=O)NC2CCCC2)n1N,inactive
15,Cc1ccc2[nH]c(C(=O)O)c(NC(=O)c3ccccc3[N+](=O)[O-])c2c1,inactive
16,CC(C)N(c1ccccc1)c1ncnc(NCCC(=O)O)c1[N+](=O)[O-],inactive
17,CCOc1ccccc1NS(=O)(=O)c1c[nH]c(C(=O)OC)c1,inactive
18,O=C1c2ccccc2C2=Nc3ccccc3SC(c3ccccc3F)C12 (stereo unspecified),13.4 (active)
19,CCCCOc1ccc(N(CC(=O)NC(C)C)C(=O)CCC(=O)Nc2ccccn2)cc1,inactive
20,O=C(c1ccc(OC2CCN(Cc3ccccn3)CC2)cc1)N1CCCCCC1,inactive
21,CC(C)CC(=O)N/C(N)=N/c1nc2ccccc2s1,12.9 (active)
22,N#CCCCn1c(O)c(N=NC(=O)C(O)c2ccccc2)c2ccccc21 (stereo unspecified),inactive
23,O=C(O)CCN=C1CCc2ccccc2N1,inactive
24,O=[N+]([O-])c1ccc2oc(-c3cccc(O)c3)nc2c1,inactive
25,CCOc1ccc(NC(=O)N2CCN(CC)CC2)cc1,inactive
26,COc1ccc(CCNc2nc3ccc(C)cc3n3cnnc23)cc1OC,inactive
